# Compound activity from PubChem.
# Hits are enriched below; roughly 2.9% of the tested compounds scored in any of these assays.
# Peg3 promoter: Peg3 promoter activity inhibition; HeLa PEG-Prom luciferase reporter, luminescence, overnight; inhibition, % at 20 µM; 1.7% of 360,000 active; AID 588405;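 active = inhibition of at least 50% at 20 µM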
# Shn3 3UTR inh: Schnurri-3 reporter inhibition in Clone20 osteoblasts. inhibition, % at 12.5 µM. Clone20 osteoblast Shn3 3'UTR firefly luciferase, 24 h. 0.52% of 360,000 active;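 active = mean inhibition of at least 75% with every replicate also reaching 75%; inconclusive = mean inhibition at least 75% but some replicate below; inactive = mean inhibition below 75%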;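 also: 0% = median of neutral control wells and 100% = pilot-screen positive control compound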
# LMP1 NFkB inh: inhibitors of Epstein-Barr LMP1-induced NF-kappaB reporter | inhibition, % at 12.5 µM | LMP1-induced NF-kappaB luciferase reporter cells, luminescence | 0.69% of 350,000 active; in the data active = inhibition above about 41%; inconclusive = no clear call, values can overlap the other calls;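 also: 0% = neutral control wells and 100% = reference inhibitor control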
# KKLEB tox: reduces viability of KKLEB cystic fibrosis airway cells | AID 602141 | KKLEB CF airway cells viability, ATPlite luminescence, overnight; stronger effect = lower value; cells stimulated with P. aeruginosa culture filtrate | activity change (cytotoxicity), % at 5 µM | 0.36% of 360,000 active;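 active = corrected activity change at or below -50% at 5 µM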
# HIF-2a inh: inhibitors of HIF-2a; 786-0 RCC cells HIF-2a reporter, luciferase luminescence, overnight; inhibition, % at 18.8 µM; 0.72% of 360,000 active; AID 624352;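 active = inhibition of the luminescence signal of 40% or more relative to plate controls, in a single-dose primary screen at 18.75 µM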
# CF NFkB inh: cystic fibrosis NF-kB activation inhibition; KKLEB NF-kB-GFP reporter, PAF-induced, GFP fluorescence overnight; inhibition, % at 5 µM; 0.86% of 360,000 active; AID 588850;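 active = at least 50% inhibition at 5 µM, scaled per plate between neutral and stimulator controls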;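 also: PAF is a Pseudomonas aeruginosa culture filtrate used as stimulus; plate controls were PAF-stimulated DMSO wells for no effect and unstimulated DMSO wells for full effect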
# Starred values were filed as active, the others as inactive; u = inconclusive; x = not tested or not shown.
SMILES,Peg3 promoter,Shn3 3UTR inh,LMP1 NFkB inh,KKLEB tox,HIF-2a inh,CF NFkB inh
CCOC(=O)COc1ccc(S(=O)(=O)N2CCN(C(=O)OCC)CC2)cc1,9,3,3,-6,17,2
Cc1cc(C)c(C(=O)c2cccs2)c(C)c1,-17,-17,2,12,11,-42
NNc1nc2c(-c3ccc(Cl)cc3)nnn2c2ccccc12,-251,-92,-19,-2,-265,-35
COc1ccc(-c2cc(-c3ccc(C)cc3)nc(SCc3nnc(-c4ccccc4)o3)c2C#N)cc1OC,38,14,1,-70*,12,46
O=C(COc1coc(CN2CCc3ccccc32)cc1=O)Nc1cccc(F)c1,14,-7,3,-56*,6,64*
CC/C(=N/Nc1ccccc1)c1cnnc(-c2ccccc2)n1,18,3,-68,-51*,6,42
CC1CCCCC12NC(=O)N(CC(=O)N1CCN(C(=O)c3ccco3)CC1)C2=O (centres undefined),-8,-8,-105,2,-9,23
N#Cc1nc(Nc2cccc(Cl)c2)c2ncn(C3CCCC3)c2n1,-181,-9,-63,-54*,-150,51*
Cc1cc(C)nc(Sc2ccc([N+](=O)[O-])cc2[N+](=O)[O-])n1,44,1,-36,-20,-40,25
COC(=O)C1=C(C)NC(C)=C(C(=O)OC)C1c1ccc2ccccc2n1,-1,18,-12,6,1,5
CC1(C)CC(=O)C(C2C3=C(CC(C)(C)CC3=O)Oc3ccccc32)C(=O)C1 (centres undefined),14,-21,-1,1,22,9
O=C(Nc1cccc(Cl)c1)Nc1nnc(CSCCOc2ccc(Cl)cc2)s1,36,67,44*,-26,2,44
Cc1ccccc1/C=N/Nc1ccnc2cc(Cl)ccc12,94*,82,-38,-23,-53,-57
CC(NC(=S)NCCc1ccccc1)C(c1cccs1)N1CCN(Cc2ccccc2)CC1 (centres undefined),16,72,1,5,7,8
COc1cc(/C=N/NS(=O)(=O)c2ccc(C)cc2)ccc1OCc1ccc(C(=O)O)cc1,-20,25,61*,-16,32,11
Cc1scc(C(=O)N/N=C/c2ccco2)c1C,-156,-57,-5,5,-139,-3
COc1ccc(Nc2c(-c3ccc(F)cc3)nc3nc(C)cc(C)n23)cc1,x,x,x,x,-28,x
CNCCCOc1ccc(Cl)cc1C(C)(C)C,68*,19,-4,-22,4,18
O=C(C[C@@H]1C/C=C/CC[C@H](Cc2ccc(F)cc2)C(=O)OC[C@@H](Cc2ccccc2)NC1=O)N[C@H](CO)Cc1ccccc1,82*,54,-143,-91*,9,62*
O=C(Nc1ccc(N2CCN(C(=O)c3cccs3)CC2)c(Cl)c1)c1ccco1,-24,6,19,9,-45,7
CC1CCc2cc(F)ccc2N1C(=O)CSc1nnc2c(n1)[nH]c1ccccc12 (centres undefined),65*,27,13,10,17,-13
O=C1Cc2c([nH]c3ccc([N+](=O)[O-])cc23)-c2ccccc2N1,108*,53,17,-29,-57,84*
CCOC(=O)/C=C/S(=O)(=O)c1ccc(NC(C)=O)cc1,102*,97*,38,-38,39,90*
COC(=O)c1ccc(N2CCN(C)CC2)c(NC(=O)c2ccc(Br)o2)c1,-2,7,-6,8,2,-29
O=C(Cn1cnc2c(nnn2Cc2ccccc2)c1=O)N1CCN(c2ccccc2)CC1,9,0,83*,15,17,12
SMILES,Peg3 promoter,Shn3 3UTR inh,LMP1 NFkB inh,KKLEB tox,HIF-2a inh,CF NFkB inh
O=C(NCc1ccccc1)C1C(=O)Nc2ccccc2C(=O)N1c1ccc2c(c1)OCCO2 (centres undefined),x,x,x,x,-70,x
NC(=O)c1ncn([C@@H]2O[C@H](CO)[C@@H](O)[C@H]2O)n1,-8,13,63*,11,-7,-16
N#C/C(=C\c1ccc(N2CCOCC2)o1)c1ccccc1,-313,92*,-27,14,-260,-40
COc1cc(/C=C/c2ccc3cccc(O)c3n2)cc(OC)c1OC,95*,-10,-4,-4,-60,8
CC1CCCCC1NC(=O)C1CCN(S(=O)(=O)c2cccc3nsnc23)CC1 (centres undefined),2,-33,-8,-31,14,16
COc1ccccc1-c1ccc(C(=O)O)o1,-105,1,-12,-1,-84,6
COc1ccccc1CNc1nc(Nc2cccc(-c3cnco3)c2)c2sccc2n1,91*,84,x,-16,-7,22
CNc1ccc(C(=O)c2ccccc2C(=O)O)cc1[N+](=O)[O-],-5,18,-3,-5,7,12
CCOC(=O)N1CCN(C(=O)c2cc(-c3ccc(OCC)cc3)nc3ccccc23)CC1,-64,-7,11,-75*,-279,10
O=C(NC1CCN(c2ncccn2)CC1)c1ccccc1F,-21,4,8,2,7,-15
O=C(NCc1ccc(C(F)(F)F)cc1)C1CC(c2c(Cl)cccc2Cl)=NO1 (centres undefined),13,3,-3,5,0,9
COc1ccc(/C=C2/SC(=S)N(CCCC(=O)Nc3ccccc3C(=O)O)C2=O)cc1,48,47,17,-14,91*,-4
C=CCN=C1NN=C(c2cc(C)n(CCOC)c2C)CS1,-15,4,45*,8,47*,9
COC(=O)N1C(=O)[C@](c2ccc(Cl)cc2)(C(C)C)N1C(=O)OC,31,50,2,-14,23,66*
Cc1ccc(-c2nnc(SCc3ccc(C#N)cc3)n2Cc2ccco2)cc1,35,-27,9,-8,39,-27
CNc1cncc(-c2cc(OC)c(OC)c(OC)c2)n1,9,-5,x,-4,-10,-10
Cc1ccc(S(=O)(=O)NN2C(=O)/C(=C\c3ccc(Cl)cc3)SC2=S)cc1,4,-1,2,-8,3,11
CC(C)(C)OC(=O)NCc1ccc(CNC(=O)c2nc[nH]c2C(=O)NCc2ccc(CNC(=O)OC(C)(C)C)cc2)cc1,26,87*,19,23,14,1
CN(CC(=O)Nc1ccccc1Cl)C(=O)Cn1cnc2ccc(Cl)cc2c1=O,2,-17,-5,-10,15,3
CCc1ccc2nc(NC(=O)CN3C(=O)NC4(CCCC4)C3=O)sc2c1,-212,-26,-18,-13,-243,21
COCCCN1CN(Cc2ccccc2)CNC1=S,12,-1,-1,-8,9,-10
CCc1ccc(C(=O)COC(=O)c2cccc(N3C(=O)c4c(C)nc5ccccc5c4C3=O)c2)cc1,14,-17,45*,-9,5,-9
CN(Cc1cccc(F)c1)C(=O)c1cccc(S(=O)(=O)N2CCN(Cc3ccccc3)CC2)c1,12,9,2,14,21,-17
